From PubChem
PAFAH2 FP inh – PAFAH2 enzyme inhibitors, primary screen, biochemical, fluorescence polarization, human. AID 492956, 2010. inhibition, % at 3.39 µM. Platelet-activating factor acetylhydrolase 2, cytoplasmic (Homo sapiens), Q99487. recombinant PAFAH2, FP-rhodamine activity probe. hit rate 0.99% among 340,000;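 active = inhibition above the mean over all tested compounds plus 3 SD, cut at about 30% in these data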;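 note: inhibitors block probe labeling of enzyme so polarization drops; 0% = enzyme with DMSO and 100% = wells lacking PAFAH2 protein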
PAFAH1B3 inh – PAFAH1B3 enzyme inhibitors, primary screen, biochemical, fluorescence polarization, human. Platelet-activating factor acetylhydrolase IB subunit alpha1 (Homo sapiens), Q15102. recombinant PAFAH1B3, FP-rhodamine probe. inhibition, % at 3.39 µM. hit rate 0.28% among 340,000. AID 492972, 2010;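 active = inhibition above the screen-wide average of all tested compounds plus 3 SD, cut at about 25% in these data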;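 note: 0% = enzyme with DMSO only and 100% = wells lacking PAFAH1B3 protein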
Target sequence (Q15102 whole entry, looked up): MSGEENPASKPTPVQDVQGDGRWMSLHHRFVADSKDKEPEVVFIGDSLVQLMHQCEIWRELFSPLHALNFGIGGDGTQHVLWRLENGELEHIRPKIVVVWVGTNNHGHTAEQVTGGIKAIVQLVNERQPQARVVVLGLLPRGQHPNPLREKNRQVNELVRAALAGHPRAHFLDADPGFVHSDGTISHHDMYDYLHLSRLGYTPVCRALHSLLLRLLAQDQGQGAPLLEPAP
pPAFAH inh – pPAFAH enzyme inhibitors, primary screen, biochemical, fluorescence polarization, human; Platelet-activating factor acetylhydrolase (Homo sapiens), Q13093; recombinant pPAFAH, FP-rhodamine probe fluorescence polarization; inhibition, % at 3.39 µM; hit rate 1.5% among 330,000; AID 463082, 2010;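 active = inhibition above the mean inhibition across the screen plus 3 SD, cut at about 25% in these data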;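 note: inhibitors block binding of the rhodamine activity-based probe so polarization drops; 0% = enzyme with DMSO and 100% = wells lacking pPAFAH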
CTSL1 counter – Fasciola hepatica cathepsin L1 inhibitors, primary screen, counter-screen for PFM18AAP inhibitor project, biochemical, QFRET, fluorogenic peptide substrate; recombinant F. hepatica cathepsin L1, Z-Leu-Arg-MCA fluorescence; inhibition, % at 5.96 µM; hit rate 0.49% among 300,000; AID 1906, 2009;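 active = inhibition above the mean of all tested compounds plus 3 SD, set per screening campaign, cut at about 17% in these data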;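 note: 0% = plate median of test compound wells and 100% = 1 µM Z-Phe-Ala-diazomethylketone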
PAFAH1B2 FP inh – PAFAH1B2 enzyme inhibitors, primary screen, biochemical, fluorescence polarization, human | AID 492953, 2010 | recombinant PAFAH1B2, FP-rhodamine activity probe | hit rate 1.2% among 340,000 | Platelet-activating factor acetylhydrolase IB subunit alpha2 (Homo sapiens), P68402 | inhibition, % at 3.39 µM;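 active = inhibition above the mean of all tested compounds plus 3 SD, cut at about 24% in these data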;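 note: 0% = enzyme with DMSO and 100% = wells lacking PAFAH1B2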
Target sequence (P68402 whole entry, looked up): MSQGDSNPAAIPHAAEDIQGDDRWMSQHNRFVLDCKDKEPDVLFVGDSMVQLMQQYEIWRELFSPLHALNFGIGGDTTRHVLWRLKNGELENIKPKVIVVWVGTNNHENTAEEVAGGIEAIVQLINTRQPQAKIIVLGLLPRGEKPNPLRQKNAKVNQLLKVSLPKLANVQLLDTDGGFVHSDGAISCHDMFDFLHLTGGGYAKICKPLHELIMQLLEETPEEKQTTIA
PP5 inh – PP5 phosphatase inhibitors, primary screen, biochemical, fluorescence; purified PP5c, OMFP substrate fluorescence; inhibition, % at 6.7 µM; hit rate 0.18% among 320,000;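 active = inhibition above the campaign's mean inhibition across all tested compounds plus 3 SD, cut at about 9.5% in these data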;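 note: 0% = DMSO only and 100% = 100 µM cantharidin control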
PAFAH2 confirm – PAFAH2 enzyme inhibitors, confirmation, biochemical, fluorescence polarization, human; shares compounds with PAFAH2 FP inh; recombinant PAFAH2, FP-rhodamine activity probe; inhibition, % at 3.39 µM; hit rate 65% among 2,300; AID 493030, 2011;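 active = mean inhibition over three repeats above a set limit taken from the earlier primary screen, cut at about 30% in these data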;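 note: inhibitor blocks binding of rhodamine activity probe so polarization falls; 0% = enzyme with DMSO and 100% = wells lacking PAFAH2 protein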
Starred values were filed as active, the others as inactive; . = no result shown. Only some compounds are listed: those with a hit (about 3% of all), similar ones and a draw of the others.

SMILES	PAFAH2 FP inh	PAFAH1B3 inh	pPAFAH inh	CTSL1 counter	PAFAH1B2 FP inh	PP5 inh	PAFAH2 confirm
COc1cccc(CNc2ccc(Br)cn2)c1O	75*	2	0	-2	4	0	4
COc1ccc(-c2nnc(-c3ccccc3)o2)cc1OC	10	8	3	0	6	-2	.
CC1CCCC(NC(=O)COC(=O)c2cc3ccccc3oc2=O)C1C (configuration not stated)	37*	10	-6	.	12	.	21
COc1ccc(C(=O)OCC(=O)NC2CCCC2)c(OC)c1	70*	0	6	-1	-1	3	56*
CC(Oc1ccc(Br)cc1)C(=O)NCCCN1CCCC1=O (configuration not stated)	-4	7	2	.	7	.	.
CCN1CCCc2cc(CN(CCN3CCOCC3)C(=S)Nc3cccc(OC)c3)ccc21	2	3	10	0	2	1	.
Cc1ccc([N+](=O)[O-])cc1N=Nc1c(-c2ccc([N+](=O)[O-])cc2)[nH]n(C(N)=S)c1=O	24	19	.	.	15	.	.
CC(C)NC(=O)COC(=O)c1ccc(NS(=O)(=O)c2ccc3c(c2)OCCO3)cc1	51*	5	20	-5	-4	-1	43*
Cc1cc(C(=O)OCC(=O)NCc2ccc(Cl)cc2Cl)c(C)o1	37*	10	3	.	7	2	29
CCCCCCCCCCC[C@@H](C[C@@H]1OC(=O)[C@H]1CCCCCC)OC(=O)[C@H](CC(C)C)NC=O	80*	3	93*	21*	10	2	79*
CC(=O)Nc1ccc(S(=O)(=O)Nc2cccc(-n3c(C)nc4ccccc4c3=O)c2)cc1	2	4	2	6	1	-2	.
CC(N=Cc1cc([N+](=O)[O-])ccc1O)c1ccccc1 (configuration not stated)	13	13	-4	7	2	-6	.
O=C(Nc1ccc(N2CCOCC2)cc1)c1ccc2nc(-c3ccco3)c(-c3ccco3)nc2c1	0	-2	16	5	0	2	.
O=C(COC(=O)C1=COCCO1)Nc1ccc(F)cc1	69*	5	7	-3	2	-2	59*
O=C(COC(=O)CC1CCCC1)Nc1ccccc1[N+](=O)[O-]	57*	2	15	.	-2	1	51*
COc1ccc(C(=O)OCC(=O)NC2CCCCCC2)c(OC)c1	82*	11	.	.	4	.	78*
Cc1cc(Br)c(NC(=O)COC(=O)C2CCCCC2)c(Br)c1	33*	-3	7	.	-1	.	32*
Cn1c(=O)c2ccccc2n(CC(=O)N2CCCc3ccccc32)c1=O	-1	12	-3	-1	0	-7	.
CC(=O)Nc1ccc(C(=O)OCC(=O)NC(=O)NC(C)(C)C)cc1	41*	7	3	-2	1	2	31*
O=C(Nc1ccc(-c2csnn2)cc1)C1CC1	-8	7	-2	-1	3	3	.
CC(=O)c1cccc(NC(=O)COC(=O)CC2CC3CCC2C3)c1 (configuration not stated)	75*	-2	20	.	16	4	63*
Nc1ccc(NC(=O)c2ccccc2)c2c1C(=O)c1ccccc1C2=O	-3	3	2	-2	-3	2	.
Cc1ccc2nc(/C(C#N)=C/c3ccccc3C(=O)O)[nH]c2c1	2	4	9	-2	7	-1	.
CN1/C(=C\C(=O)COC(=O)c2ccco2)C(C)(C)c2ccccc21	33*	7	-5	-4	8	0	37*
CN(C)S(=O)(=O)c1ccc(C(=O)N2CCN(S(=O)(=O)c3cccs3)CC2)cc1	42*	-4	2	0	4	0	39*
SMILES	PAFAH2 FP inh	PAFAH1B3 inh	pPAFAH inh	CTSL1 counter	PAFAH1B2 FP inh	PP5 inh	PAFAH2 confirm
COc1ccccc1NC(=O)c1ccccc1NS(=O)(=O)c1cccs1	44*	7	8	-3	3	0	40*
Cc1cc(C)n2c(=O)[nH]nc2c1	0	15	.	.	1	.	.
Cc1ccnc(N=Cc2nc(-c3ccccc3Br)oc2O)c1	63*	10	0	67*	2	0	60*
Cc1ccc(-n2ncc(C(=O)N3CCc4ccccc4C3)c2NC(=O)c2ccco2)cc1C	35*	-5	7	-2	10	3	7
O=C(COC(=O)c1ccccc1F)Nc1ccc2c(c1)OCCO2	70*	8	.	.	4	.	52*
CCOc1ccc2ccccc2c1/C=N/NC(=O)c1cc(C)[nH]n1	49*	-4	1	0	1	0	15
Cc1ccc(NC(=O)COC(=O)c2ccccc2Cl)cc1S(=O)(=O)N(C)C	58*	1	2	-24	-1	1	39*
COC(=O)Nc1nc(-c2ccccc2)c(C(=O)c2ccc(Cl)cc2)s1	10	5	2	5	9	-1	.
CCN1C(=O)[C@H]2[C@@H](c3ccc(-c4ccc(OC)cc4)cc3)N3CCC[C@@]3(C(=O)OC)[C@H]2C1=O	6	-3	8	1	7	4	.
CCSc1nsc(NC(=O)Nc2cccc(F)c2)n1	-29	0	-6	5	5	-1	.
Cc1ccc(CN2C(=O)N/C(=C\c3ccc(-c4ccc(C(=O)O)cc4C)o3)C2=O)cc1	9	16	5	7	13	2	.
Cc1ccc(S(=O)(=O)N(C)CCN(C)S(=O)(=O)c2ccc(C)cc2)cc1	4	3	.	.	5	.	.
Cc1oc2c(cc(NS(=O)(=O)c3ccc(Cl)cc3)c3ccccc32)c1C(=O)O	11	9	.	.	11	.	.
COc1ccc(C(=O)O/N=C(\N)Cc2cccs2)cc1OC	79*	6	13	-4	2	-2	76*
CC1(NC(=S)NCCCCCCNC(=S)NC2(C)CCS(=O)(=O)C2)CCS(=O)(=O)C1 (configuration not stated)	4	5	2	-1	2	0	.
CC(C)NC(=O)COC(=O)/C=C/c1ccc(F)cc1	36*	5	1	-8	-3	-2	22
N#Cc1ccccc1OCC(=O)NCCNC(=O)COc1ccccc1C#N	-1	2	4	4	0	2	.
COc1ccc(OC)c(/C=C/C(=O)OCC(=O)NCc2ccccc2)c1	46*	3	6	.	0	.	28
